Results from PubChem BioAssay.
Calls of active or inactive are those of the source.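 Rule for the calls, unless noted: active = compounds lowering colon cancer cell viability after pretreatment blocking the GSK3B kinase; inactive = the rest.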

Key:
[1] = survival rescue of mitochondrial mutant cells in low glucose, primary screen, MELAS cybrids, Rieske KO mouse fibroblasts, CellTiter-Glo (AID 1508586;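 active = mean z-score across replicates of 1.96 or higher in either the MELAS or the Rieske mutant cell line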;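 note: z relative to plate mean and SD of compound and empty wells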)
[2] = stimulators of nuclear beta-catenin in C2C12, primary screen, imaging, WNT3A-conditioned medium, mouse C2C12, NPC library (AID 1117326; in the data active = nuclear beta-catenin stimulation mostly above about 4.2%, no sharp cut-off; inactive = mostly below about 10%; note: reference of the scale not given here); conditions: stronger effect = higher value
[3] = stimulators of insulin release from INS-1E, primary screen, cell-based, 5 mM glucose, NPC library (AID 1117329;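 active = compound raises insulin release from rat beta cells at 5 mM glucose, no numeric limit stated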; note: reference of the scale not given here); conditions: rat INS-1E insulin secretion, at 10 µM, stronger effect = higher value
[4] = growth inhibition of GSK3B-pretreated HCT116 cells – cell-based, CellTiter-Glo, 0.2 to 20 µM (AID 1117336); conditions: HCT116 viability after GSK3B inhibitor, at 20 µM, stronger effect = higher value
[5] = inhibition of endothelial tube formation, primary screen, imaging, VEGF stimulated, CD31 staining, tube area, NPC library (AID 1117340;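 active = compound that reduces growth-factor-driven endothelial tube area in a mixed cell culture, no cutoff stated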); conditions: VEGF-stimulated ADSC/ECFC co-culture, at 10 µM, stronger effect = higher value
[6] = glucagon-like peptide 1 release enhancers, primary assay, NCI-H716 cell line, NPC library (AID 1117341;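 active = compound raises GLP1 secretion from the human gut endocrine cells, with no numeric limit stated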; note: reference of the scale not given here); conditions: NCI-H716 cells, at 10 µM, stronger effect = higher value
[7] = HCT116 colon cancer cell growth inhibition, primary screen, CellTiter-Glo luminescence, NPC library (AID 1117342;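 active = compounds that lower survival of HCT116 colon cancer cells in the luminescence readout, no numeric limit stated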); conditions: at 20 µM (top of the series)
[8] = CellTiter-Glo luminescent readout of SW480 viability loss, NPC library primary (AID 1117343;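 active = compounds that lower viability of the colon cancer cells in the luminescence readout, with no numeric limit stated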); conditions: CellTiter-Glo luminescence; at 20 µM (top of the series)
[9] = decreased DLD-1 cellular survival, CellTiter-Glo luminescent readout, NPC compound collection, primary HTS (AID 1117346;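 active = compounds that lower survival of DLD-1 colon cancer cells in the luminescence readout, no cutoff given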); conditions: DLD-1 viability, CellTiter-Glo luminescence; at 20 µM (top of the series)
[10] = MELAS cybrid survival, CellTiter-Glo 48 h, stronger effect = higher value
[11] = Rieske KO mouse fibroblast survival, CellTiter-Glo 72 h

Row | SMILES | z-score [1, 10] | z-score [1, 11] | nuclear beta-catenin stimulation ([2]; at 10 µM) | nuclear beta-catenin stimulation ([2]; stimulation, at 2 µM) | insulin secretion stimulation [3] | viability decrease [4] | tube area decrease [5] | GLP1 secretion stimulation [6] | inhibition of viability [7] | viability decrease (inhibition) [8] | viability decrease (inhibition) [9]
1 | CNC(=O)Oc1cc(C)c(/C=C/c2cncc(C(=O)NC)c2)c(C)c1 | -0.555 (inactive) | 0.0985 |  |  |  |  |  |  |  |  | 
2 | O=C(NC1NNC2NNC(c3cccnc3)CC21)C1CC1 (stereo unspecified) | -1.09 (inactive) | -0.386 |  |  |  |  |  |  |  |  | 
3 | CCc1ccc(C2CCNCC2)cc1 |  |  | -1.4% (inactive) | -0.7% | 4% (inactive) | -2.8% (inactive) | 1.2% (inactive) | -5.6% (inactive) | 24.1% (inactive) | 9% (inactive) | -8.7% (inactive)
4 | CCS(=O)(=O)C(C)(C)S(=O)(=O)CC |  |  | -0.7% (inactive) | 1.4% | -0.1% (inactive) | 2.1% (inactive) | -6.6% (inactive) | -1.4% (inactive) | -17.9% (inactive) | -3.1% (inactive) | -0.85% (inactive)
5 | CCN(Cc1ccc(Cl)nc1)/C(=C/[N+](=O)[O-])NC |  |  | -0.1% (inactive) | 1.1% | 3.5% (inactive) | 3.9% (inactive) | -21.3% (inactive) | -4.7% (inactive) | -3.27% (inactive) | 13.3% (inactive) | 4.5% (inactive)
6 | CC(C)=C[C@@H]1[C@@H](C(=O)OCc2coc(Cc3ccccc3)c2)C1(C)C |  |  | 0.3% (inactive) | 0.4% | -3.4% (inactive) | 14.7% (inactive) | 12.6% (inactive) | -0.4% (inactive) | 12.9% (inactive) | 87.8% (active) | 23.4% (inactive)
7 | CCCOC(=O)Cc1ccc(OCC(=O)N(CC)CC)c(OC)c1 |  |  | 0.4% (inactive) | 1.3% | -1.7% (inactive) | 0.2% (inactive) | -2.3% (inactive) | -1.8% (inactive) | 9.6% (inactive) | 8.2% (inactive) | -4.8% (inactive)
8 | C[C@]12CC[C@H]3[C@@H](CCC4=CC(=O)CC[C@@]43C)[C@@H]1CC[C@@H]2C(=O)O |  |  | 0.7% (inactive) | 0.3% | 0.2% (inactive) | 3.5% (inactive) | 8.1% (inactive) | -3.2% (inactive) | 5.9% (inactive) | -1.3% (inactive) | 2.4% (inactive)
9 | O=c1c(C2CC(c3ccc(-c4ccc(Br)cc4)cc3)Cc3ccccc32)c(O)sc2ccccc12 (stereo unspecified) |  |  | 0% (inactive) | -2.4% | 1.05% (inactive) | 117% (active) | 34.2% (inactive) | 4.8% (inactive) | 123% (active) | 157% (active) | 101% (active)
10 | CC1(C)S[C@@H]2[C@H](N)C(=O)N2[C@@H]1C(=O)O |  |  | 0.4% (inactive) | 3% | -0.3% (inactive) | -4.5% (inactive) | 7.5% (inactive) | 0% (inactive) | 2.1% (inactive) | 6.9% (inactive) | -4.4% (inactive)
